# In article PMC7862700, “An all-to-all approach to the identification of sequence-specific readers for epigenetic DNA modifications on cytosine”:
# How the values were obtained:
# Assay in all cases: DAPPL (digital affinity profiling via proximity ligation, sequencing); 10 mM Tris-HCl pH 7.5, 50 mM NaCl, 1 mM DTT, 4% glycerol, room temperature, 30 min; GST-TFs on glutathione beads, 16-mer random dsDNA library, 0.1% formaldehyde crosslink after washing; high values mean tight binding
# Conditions in all cases: protein: recombinant; tags: N-terminal GST; dsDNA, one strand shown
# FLI1 = molecular target: T1, FLI1 (Homo sapiens, UniProt Q01543 1-452)
# T1 sequence: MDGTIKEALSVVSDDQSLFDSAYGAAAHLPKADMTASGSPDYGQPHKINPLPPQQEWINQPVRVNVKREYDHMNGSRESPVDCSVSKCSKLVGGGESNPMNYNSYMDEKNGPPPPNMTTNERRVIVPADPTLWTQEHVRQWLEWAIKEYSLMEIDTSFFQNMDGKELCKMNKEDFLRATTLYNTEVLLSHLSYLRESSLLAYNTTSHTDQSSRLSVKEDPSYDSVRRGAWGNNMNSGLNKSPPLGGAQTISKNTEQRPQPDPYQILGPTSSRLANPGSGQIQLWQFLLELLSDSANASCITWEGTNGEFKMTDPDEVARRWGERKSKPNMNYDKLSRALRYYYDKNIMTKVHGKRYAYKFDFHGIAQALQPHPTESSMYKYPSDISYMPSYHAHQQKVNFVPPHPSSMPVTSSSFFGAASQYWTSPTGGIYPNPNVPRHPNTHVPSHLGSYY
# How it was run: (§1)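 Sequencing on an Illumina NextSeq500 followed washing, crosslinking with 0.1% formaldehyde, proximity ligation (BsaI/T4 ligase, 1 h, 37 °C) and PCR amplification of pools that had been incubated for 30 min at room temperature with 200 nmole of a random double-stranded 16-mer DNA library in Tris/NaCl/DTT/glycerol buffer. Each pool held DNA-barcoded human transcription factors, expressed in yeast as GST fusions and captured on glutathione beads, plus a tag-only sample. Binding signal is a hexamer's read frequency for a factor divided by its frequency in the tag-only sample.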
# ELK1 = molecular target: T2, ELK1 (Homo sapiens, UniProt P19419 1-428)
# T2 sequence: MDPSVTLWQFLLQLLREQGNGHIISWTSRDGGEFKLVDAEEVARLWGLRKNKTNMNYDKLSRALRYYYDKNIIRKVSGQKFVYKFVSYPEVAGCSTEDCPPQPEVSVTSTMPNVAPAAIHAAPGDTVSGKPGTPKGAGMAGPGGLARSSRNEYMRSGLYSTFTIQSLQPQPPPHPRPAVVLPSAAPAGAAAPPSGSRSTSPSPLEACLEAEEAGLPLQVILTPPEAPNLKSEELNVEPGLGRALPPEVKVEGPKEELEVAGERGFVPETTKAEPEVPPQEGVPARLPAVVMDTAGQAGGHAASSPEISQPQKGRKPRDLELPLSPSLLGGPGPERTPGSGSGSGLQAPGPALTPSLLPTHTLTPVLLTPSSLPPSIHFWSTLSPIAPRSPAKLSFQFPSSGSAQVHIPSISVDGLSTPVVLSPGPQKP
# How it was run: as §1
# GABPA = molecular target: T3, GABPA (Homo sapiens, UniProt Q06546 1-454)
# T3 sequence: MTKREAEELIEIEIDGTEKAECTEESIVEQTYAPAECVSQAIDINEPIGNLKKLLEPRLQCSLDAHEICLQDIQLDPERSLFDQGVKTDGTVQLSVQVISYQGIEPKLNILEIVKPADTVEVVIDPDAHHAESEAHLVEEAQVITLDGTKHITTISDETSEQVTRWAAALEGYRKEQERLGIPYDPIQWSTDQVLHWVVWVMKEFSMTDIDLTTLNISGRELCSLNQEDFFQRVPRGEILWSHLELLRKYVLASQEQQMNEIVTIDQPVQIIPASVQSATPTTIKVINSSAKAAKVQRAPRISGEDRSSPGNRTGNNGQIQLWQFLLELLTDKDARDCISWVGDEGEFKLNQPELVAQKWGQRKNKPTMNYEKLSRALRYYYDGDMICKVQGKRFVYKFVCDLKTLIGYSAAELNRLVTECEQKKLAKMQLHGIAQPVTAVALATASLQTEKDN
# How it was run: as §1
# ERG = molecular target: T4, ERG (Homo sapiens, UniProt P11308 1-479)
# T4 sequence: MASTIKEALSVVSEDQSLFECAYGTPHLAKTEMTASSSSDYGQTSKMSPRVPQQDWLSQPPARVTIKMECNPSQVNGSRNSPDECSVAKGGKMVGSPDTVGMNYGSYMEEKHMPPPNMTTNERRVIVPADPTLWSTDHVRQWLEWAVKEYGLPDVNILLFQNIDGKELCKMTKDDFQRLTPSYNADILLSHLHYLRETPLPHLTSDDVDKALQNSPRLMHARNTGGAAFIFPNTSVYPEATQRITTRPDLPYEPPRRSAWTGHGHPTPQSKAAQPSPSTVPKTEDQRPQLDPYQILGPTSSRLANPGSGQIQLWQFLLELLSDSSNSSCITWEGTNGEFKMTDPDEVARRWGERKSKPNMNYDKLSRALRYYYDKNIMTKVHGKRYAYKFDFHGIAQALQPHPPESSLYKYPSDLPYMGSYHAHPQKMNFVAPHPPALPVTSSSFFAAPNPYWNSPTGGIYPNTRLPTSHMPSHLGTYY
# How it was run: as §1
# ELF1 = ELF1 (Homo sapiens, UniProt P32519 1-619)
# ELF1, sequence (P32519 whole entry): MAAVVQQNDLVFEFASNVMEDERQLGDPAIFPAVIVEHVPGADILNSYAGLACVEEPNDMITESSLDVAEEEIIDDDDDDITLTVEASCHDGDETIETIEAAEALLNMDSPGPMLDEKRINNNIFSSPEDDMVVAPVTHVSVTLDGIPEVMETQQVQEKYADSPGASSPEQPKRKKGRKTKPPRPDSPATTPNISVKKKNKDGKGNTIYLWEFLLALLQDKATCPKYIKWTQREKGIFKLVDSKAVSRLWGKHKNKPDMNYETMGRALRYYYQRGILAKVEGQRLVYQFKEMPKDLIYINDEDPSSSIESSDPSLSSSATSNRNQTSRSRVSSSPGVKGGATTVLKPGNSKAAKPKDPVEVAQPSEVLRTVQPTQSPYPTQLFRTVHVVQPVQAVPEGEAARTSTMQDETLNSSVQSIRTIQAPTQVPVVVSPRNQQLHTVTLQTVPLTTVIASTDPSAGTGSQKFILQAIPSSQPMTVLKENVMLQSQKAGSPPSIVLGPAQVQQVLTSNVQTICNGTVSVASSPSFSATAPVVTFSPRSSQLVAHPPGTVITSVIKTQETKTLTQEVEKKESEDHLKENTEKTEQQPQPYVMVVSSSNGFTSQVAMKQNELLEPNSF
# How it was run: as §1
# EHF = molecular target: T5, EHF (Homo sapiens, UniProt Q9NZC4 1-300)
# T5 sequence: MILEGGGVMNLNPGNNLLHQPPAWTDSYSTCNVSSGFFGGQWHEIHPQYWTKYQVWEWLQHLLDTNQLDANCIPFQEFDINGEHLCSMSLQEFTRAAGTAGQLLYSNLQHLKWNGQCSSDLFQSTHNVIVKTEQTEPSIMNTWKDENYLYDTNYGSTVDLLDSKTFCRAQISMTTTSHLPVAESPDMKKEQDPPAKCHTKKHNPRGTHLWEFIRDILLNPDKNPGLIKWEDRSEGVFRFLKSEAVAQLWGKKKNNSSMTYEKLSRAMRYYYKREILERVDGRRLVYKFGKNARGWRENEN
# How it was run: as §1
# SPI1 = SPI1 (Homo sapiens, UniProt P17947 1-270)
# How it was run: as §1
# SPIB = SPIB (Homo sapiens, UniProt Q01892 1-262)
# SPIB, sequence (Q01892 whole entry): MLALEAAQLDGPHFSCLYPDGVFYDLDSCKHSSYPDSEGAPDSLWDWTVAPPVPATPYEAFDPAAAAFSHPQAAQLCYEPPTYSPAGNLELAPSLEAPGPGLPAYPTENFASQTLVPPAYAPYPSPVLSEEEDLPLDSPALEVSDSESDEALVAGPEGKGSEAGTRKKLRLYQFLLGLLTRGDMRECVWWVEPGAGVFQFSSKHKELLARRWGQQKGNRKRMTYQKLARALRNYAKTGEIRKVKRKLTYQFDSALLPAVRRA
# How it was run: as §1
# ELK3 = molecular target: T6, ELK3 (Homo sapiens, UniProt P41970 1-407)
# T6 sequence: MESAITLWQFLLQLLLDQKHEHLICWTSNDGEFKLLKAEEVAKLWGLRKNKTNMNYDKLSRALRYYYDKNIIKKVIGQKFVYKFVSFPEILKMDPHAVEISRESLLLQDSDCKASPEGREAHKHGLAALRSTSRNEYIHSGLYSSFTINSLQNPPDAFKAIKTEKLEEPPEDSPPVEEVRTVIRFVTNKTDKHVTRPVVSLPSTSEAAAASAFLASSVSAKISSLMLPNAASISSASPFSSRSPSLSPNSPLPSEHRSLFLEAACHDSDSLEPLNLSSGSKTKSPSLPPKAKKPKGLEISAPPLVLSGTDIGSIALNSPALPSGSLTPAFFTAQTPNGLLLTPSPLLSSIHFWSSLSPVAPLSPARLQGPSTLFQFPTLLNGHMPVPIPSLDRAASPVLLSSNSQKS
# How it was run: as §1
Sequence,binding signal (FLI1),binding signal (ELK1),binding signal (GABPA),binding signal (ERG),binding signal (ELF1),binding signal (EHF),binding signal (SPI1),binding signal (SPIB),binding signal (ELK3)
TACTTA,"1.17 fold enrichment (6-mer frequency, TF over GST control)","1.18 fold enrichment (6-mer frequency, TF over GST control)","1.15 fold enrichment (6-mer frequency, TF over GST control)","1.16 fold enrichment (6-mer frequency, TF over GST control)","1.22 fold enrichment (6-mer frequency, TF over GST control)","1.33 fold enrichment (6-mer frequency, TF over GST control)","1.21 fold enrichment (6-mer frequency, TF over GST control)","1.15 fold enrichment (6-mer frequency, TF over GST control)","1.42 fold enrichment (6-mer frequency, TF over GST control)"
CGAGCT,"1.02 fold enrichment (6-mer frequency, TF over GST control)","1.02 fold enrichment (6-mer frequency, TF over GST control)","1.09 fold enrichment (6-mer frequency, TF over GST control)","1.04 fold enrichment (6-mer frequency, TF over GST control)","1.06 fold enrichment (6-mer frequency, TF over GST control)","1.13 fold enrichment (6-mer frequency, TF over GST control)","1.03 fold enrichment (6-mer frequency, TF over GST control)","1.04 fold enrichment (6-mer frequency, TF over GST control)","1.06 fold enrichment (6-mer frequency, TF over GST control)"
AACCAT,"1.14 fold enrichment (6-mer frequency, TF over GST control)","1.17 fold enrichment (6-mer frequency, TF over GST control)","1.16 fold enrichment (6-mer frequency, TF over GST control)","1.2 fold enrichment (6-mer frequency, TF over GST control)","1.18 fold enrichment (6-mer frequency, TF over GST control)","1.22 fold enrichment (6-mer frequency, TF over GST control)","1.12 fold enrichment (6-mer frequency, TF over GST control)","1.12 fold enrichment (6-mer frequency, TF over GST control)","1.28 fold enrichment (6-mer frequency, TF over GST control)"
CGACCC,"1.42 fold enrichment (6-mer frequency, TF over GST control)","1.46 fold enrichment (6-mer frequency, TF over GST control)","1.44 fold enrichment (6-mer frequency, TF over GST control)","1.22 fold enrichment (6-mer frequency, TF over GST control)","1.26 fold enrichment (6-mer frequency, TF over GST control)","1.29 fold enrichment (6-mer frequency, TF over GST control)","1.23 fold enrichment (6-mer frequency, TF over GST control)","1.21 fold enrichment (6-mer frequency, TF over GST control)","1.37 fold enrichment (6-mer frequency, TF over GST control)"
CTGGCA,"1.33 fold enrichment (6-mer frequency, TF over GST control)","1.28 fold enrichment (6-mer frequency, TF over GST control)","1.39 fold enrichment (6-mer frequency, TF over GST control)","1.2 fold enrichment (6-mer frequency, TF over GST control)","1.26 fold enrichment (6-mer frequency, TF over GST control)","1.23 fold enrichment (6-mer frequency, TF over GST control)","1.22 fold enrichment (6-mer frequency, TF over GST control)","1.29 fold enrichment (6-mer frequency, TF over GST control)","1.43 fold enrichment (6-mer frequency, TF over GST control)"
GTACAT,"1.4 fold enrichment (6-mer frequency, TF over GST control)","1.35 fold enrichment (6-mer frequency, TF over GST control)","1.17 fold enrichment (6-mer frequency, TF over GST control)","1.35 fold enrichment (6-mer frequency, TF over GST control)","1.36 fold enrichment (6-mer frequency, TF over GST control)","1.26 fold enrichment (6-mer frequency, TF over GST control)","1.28 fold enrichment (6-mer frequency, TF over GST control)","1.36 fold enrichment (6-mer frequency, TF over GST control)","1.44 fold enrichment (6-mer frequency, TF over GST control)"
TCATGG,"1.11 fold enrichment (6-mer frequency, TF over GST control)","1.05 fold enrichment (6-mer frequency, TF over GST control)","1.11 fold enrichment (6-mer frequency, TF over GST control)","1.15 fold enrichment (6-mer frequency, TF over GST control)","1.18 fold enrichment (6-mer frequency, TF over GST control)","1.12 fold enrichment (6-mer frequency, TF over GST control)","1.08 fold enrichment (6-mer frequency, TF over GST control)","1.11 fold enrichment (6-mer frequency, TF over GST control)","1.16 fold enrichment (6-mer frequency, TF over GST control)"
GGAAAT,"2.51 fold enrichment (6-mer frequency, TF over GST control)","2.64 fold enrichment (6-mer frequency, TF over GST control)","2.39 fold enrichment (6-mer frequency, TF over GST control)","3.22 fold enrichment (6-mer frequency, TF over GST control)","2.39 fold enrichment (6-mer frequency, TF over GST control)","3.06 fold enrichment (6-mer frequency, TF over GST control)","2.6 fold enrichment (6-mer frequency, TF over GST control)","2.88 fold enrichment (6-mer frequency, TF over GST control)","2.69 fold enrichment (6-mer frequency, TF over GST control)"
